Rab2A wt mod: changes GTP binding to wildtype dog Rab2A, up or down | P61105 | GST-Rab2 wt beads, Bodipy-GTP binding, flow cytometry | GTP binding activity, % at 10 µM | hit rate 0.19% among 190,000 | AID 760;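 active means GTP binding activity at least 20 points away from 100%, either lowered or raised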
Cdc42 wt: modulators (inhibitors or activators) of GTP binding to human Cdc42 wildtype; P60953; GST-Cdc42 beads, Bodipy-GTP binding, flow cytometry; actives lie on both sides; percent activity (GTP binding), % at 10 µM; hit rate 0.2% among 190,000; AID 761;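 active means percent activity GTP binding at least 20 points away from the 100% baseline, either down as inhibitor or up as activator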;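 further: median bead fluorescence of bound Bodipy-FL-GTP at 100 nM; below 100% means less GTP binding so inhibitor and above means activator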
Target sequence (P60953 whole entry, looked up): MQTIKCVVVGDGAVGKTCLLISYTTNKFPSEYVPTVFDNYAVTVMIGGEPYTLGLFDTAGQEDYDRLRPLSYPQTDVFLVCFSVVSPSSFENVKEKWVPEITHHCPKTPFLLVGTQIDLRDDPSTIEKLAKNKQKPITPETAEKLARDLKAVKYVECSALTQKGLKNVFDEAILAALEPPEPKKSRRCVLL
HRas wt GTP: human HRas wildtype GTP binding, change in either direction | GTP binding activity, % at 10 µM | AID 759 | hit rate 0.14% among 190,000 | P01112 | GST-Ras wt beads, Bodipy-FL-GTP binding, flow cytometry; actives lie on both sides;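 active means GTP binding activity at least 20% away from the 100% baseline, either lowered as inhibitor or raised as activator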
Target sequence (P01112 whole entry, looked up): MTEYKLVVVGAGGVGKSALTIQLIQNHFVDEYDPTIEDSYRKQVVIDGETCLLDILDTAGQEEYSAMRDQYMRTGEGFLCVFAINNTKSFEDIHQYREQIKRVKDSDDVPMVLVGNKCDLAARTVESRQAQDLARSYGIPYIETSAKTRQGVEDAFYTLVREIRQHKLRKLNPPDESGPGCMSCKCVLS
Rac1 mut GTP: human Rac1 activated mutant GTP binding change. P63000. GST-Rac1 activated beads, fluorescent GTP binding, flow cytometry; actives lie on both sides; 100% means binding = to untreated wells. percent activity (GTP binding), % at 10 µM. hit rate 0.11% among 190,000;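 active means GTP binding at least 20 percentage points away from the 100% baseline, in either direction, so actives lie on both sides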
Rab7 wt GTP bind: alters GTP binding to wildtype dog Rab7. GST-Rab7 beads, fluorescent GTP binding, flow cytometry; actives lie on both sides; untreated = 100%, excess cold GTP = 0%. GTP binding activity (percent of control), % at 10 µM. hit rate 0.055% among 190,000;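 active means fluorescent GTP binding to Rab7 beads changed by at least 20 points from the 100% baseline, either direction, mostly lower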;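 further: median green fluorescence of bound Bodipy-FL-GTP per Rab7 bead population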
Rac1 wt modul: modulators of human Rac1 wildtype GTP binding. hit rate 0.27% among 190,000. GST-Rac1 beads, fluorescent GTP binding, flow cytometry; actives lie on both sides; 0 = cold GTP competed, 100 = untreated. GTP binding activity (% of control), % at 10 µM. AID 757;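 active means GTP binding activity at least 20 points away from the 100% control level, either lower or higher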
Each line names hits and unclear results; the compound was inactive in the other large screens; [ ] = remark or other dose. This is a sample that favours compounds with a hit; in the whole collection about 0.38% have one here.

Cc1nc2ccccn2c1-c1csc(Nc2cccc(O)c2)n1	Rac1 wt modul 75.0
Cc1c(CCC(=O)O)c(=O)oc2cc(O)ccc12	none
Cc1ccccc1NC(=O)C1CC(=O)N(Cc2ccccc2)C1 (stereo unspecified)	none
COc1ccc(OC)c(/C=N/NC(=O)c2ccc(Cn3cc([N+](=O)[O-])cn3)o2)c1	Rab2A wt mod 78.0
Cc1ccc(S(=O)(=O)N2CCCC(C(=O)Nc3ccc(C(=O)O)cc3)C2)cc1Cl (stereo unspecified)	none
COc1ccc(Cn2c(N)c(C#N)c3nc4ccccc4nc32)cc1	none
O=C(N/N=C/c1ccc(-c2ccccc2[N+](=O)[O-])o1)c1cncc(Br)c1	Rac1 wt modul 72.0
Cc1ccc(/C(O)=C2\C(=O)C(=O)N(CC(C)O)C2c2ccccn2)cc1 (stereo unspecified)	none
CC(=O)Nc1ccc(Nc2ccc3nonc3c2[N+](=O)[O-])cc1	none
COc1cc2[nH]c(=S)nc(NC3CCCC3)c2cc1OC	Rab2A wt mod 60, Cdc42 wt 58, HRas wt GTP 60, Rac1 mut GTP 70, Rab7 wt GTP bind 74, Rac1 wt modul 51
Cc1ccccc1-c1nnc(NC(=O)c2ccc(N3C(=O)CCC3=O)cc2)s1	Rac1 wt modul 130[activator]
NC(=S)N=Nc1c(O)[nH]c2ccccc12	none
Cc1ccccc1Nc1n[nH]c(C)c1[N+](=O)[O-]	none
CCOc1cccc(-c2nn3c(-c4ccco4)nnc3s2)c1	Rab2A wt mod 78
COC(=O)c1ccc(NC(=S)NCCCn2ccnc2)cc1	none
C/C(=N\NC(=O)c1c[nH]c2ccccc12)c1ccc(C)o1	Rac1 wt modul 79
Cc1ccc(S(=O)(=O)Nc2cccc(-c3ccc4nnc(C)n4n3)c2)s1	none
O=C(N/N=C/c1ccc([N+](=O)[O-])o1)c1cn(-c2ccccc2)nc1-c1ccc(Cl)cc1	Rac1 wt modul 79.0
CCOc1ccccc1NC(=O)CSc1nnc2ccc(-c3ccncc3)nn12	none
O=S1(=O)N=C(N=Nc2c(O)[nH]c3ccccc23)c2ccccc21	Rac1 wt modul 77
S=C(Nc1cccc2ccccc12)NC1CCCCC1	none
COc1ccccc1OCCn1cc(C(=O)O)c2ccccc21	Rac1 mut GTP 120[activator], Rac1 wt modul 120[activator]
COC(=O)c1ccc2nc(Nc3nc4c(F)cc(F)cc4s3)sc2c1	Rab2A wt mod 79
COc1ccc(OC)c(C2=NOC(C(=O)NCc3cccs3)C2)c1 (stereo unspecified)	none
Cc1cccc(-c2nnc(NC(=O)c3ccc(N4C(=O)CCC4=O)cc3)s2)c1	none
COCCCNc1c2c3c(cccc3[nH]c1=O)C(=O)c1ccccc1-2	none
CCOc1ccccc1C1C(C(=O)OC)=C(N)OC2=C1C(=O)CCC2 (stereo unspecified)	Cdc42 wt 125[activator], Rac1 wt modul 133[activator]
COc1cc(/C=N/Nc2nn3cnnc3c3ccccc23)ccc1O	Rab2A wt mod 72, Cdc42 wt 58, HRas wt GTP 62, Rac1 mut GTP inconclusive, Rac1 wt modul 75
O=C(C1CCN(S(=O)(=O)c2cccs2)CC1)N(c1ccccn1)C1CCCCC1	none
COC(=O)c1ccc(COc2ccccc2/C=N/Nc2cccc(C(=O)O)c2)cc1	Rab2A wt mod 128.0[activator], Cdc42 wt 124.0[activator], HRas wt GTP 121.0[activator], Rac1 mut GTP 128.0[activator], Rab7 wt GTP bind 126.0[activator], Rac1 wt modul 141.0[activator]
CCc1ccccc1NC(=O)N1C2CCCC1CC(NC(C)=O)C2 (stereo unspecified)	Cdc42 wt 126[activator], Rac1 wt modul 139[activator]
CC1=C(C(=O)Nc2ccccc2)C(c2cccs2)NC(=O)N1 (stereo unspecified)	none
COc1ccc2nc(SCC(=O)Nc3ccc4c(c3)OCCO4)[nH]c2c1	none
CCOc1ccccc1NC(=O)CSc1ccc2nnc(-c3cccnc3)n2n1	Rab2A wt mod 64.0, Cdc42 wt 65.0, HRas wt GTP 69.0, Rac1 mut GTP 76.0, Rac1 wt modul 58.0
Cc1ccc(NC(=O)C2=C(c3ccccc3)S(=O)(=O)CCS2(=O)=O)cc1	Cdc42 wt 78
O=C(Cn1c2ccccc2c(=O)c2cc([N+](=O)[O-])ccc21)Nc1ccccc1Cl	none
COc1ccc(CC(=O)c2ccccc2C(=O)O)cc1	Rab2A wt mod 130.0[activator], Cdc42 wt 140.0[activator], HRas wt GTP 126.0[activator], Rac1 mut GTP 131.0[activator], Rab7 wt GTP bind 125.0[activator], Rac1 wt modul 143.0[activator]
COc1ccc(/C=C2/N=C(SCC(=O)Nc3cc(C)on3)N(c3ccccc3)C2=O)cc1	Rac1 wt modul 77
O=C(NNc1nc(-c2ccccc2)c2cc(Br)ccc2n1)c1ccc(S(=O)(=O)N2CCCCC2)cc1	none
COc1cc(/C=C/c2ccc3cccc([N+](=O)[O-])c3n2)ccc1OCC(=O)O	Rab2A wt mod 69, Cdc42 wt 70, HRas wt GTP 72
Cc1ccc2c(c1)c1nnc(SCC(=O)Nc3ccccc3C(F)(F)F)nc1n2CC(=O)O	none
Cc1cc(NS(=O)(=O)c2ccc(Nc3nc(-c4sc(N)nc4C)cs3)cc2)no1	Rab2A wt mod 75, HRas wt GTP 78
COc1ccc(N2C(=S)NC3N2C(=S)NC3(C)c2ccccc2)cc1 (stereo unspecified)	none
CC(C)CC(NC(=O)C(NC(=O)C1OC2OC(C)(C)OC2C2OC(C)(C)OC12)C(C)C)C(=O)O (stereo unspecified)	none
COc1ccc(-c2nn3c(-c4ccco4)nnc3s2)cc1OC	Rab2A wt mod 71, Cdc42 wt 68, HRas wt GTP 68, Rac1 wt modul 70
COc1ccc2[nH]c3nc(SCC(=O)Nc4ccc5c(c4)OCO5)nnc3c2c1	Rab2A wt mod 72.0, Cdc42 wt 74.0, HRas wt GTP 74.0
CC(C)C(=O)N1CCN(c2ccccc2NC(=O)c2cccc(Cl)c2)CC1	Rac1 wt modul 121[activator]
CCOc1ccc2c(c1)c(N=NC(=N)N)c(O)n2C	Rac1 wt modul 78
Cn1cc(CN2CCC(C(=O)N3CCCCC3)CC2)c(-c2ccccc2F)n1	none
Cc1cc(C)cc(NC(=O)c2c(C)nc3ccccn23)c1	none
Cc1cccc(NC(=O)Nc2cc(C)cc(C)n2)c1	none
Cc1sc2ncnc(N/N=C/c3ccc(O)cc3)c2c1C	Rab2A wt mod 77
